Data from the supplement of paper PMC10849652.
The full data set covers some 7,900 targets. This sample favours those with a hit. About 0.6% of all pairs of compound and target were hits.

Key:
Test in all cases: log2 fold change, soluble protein after heating vs DMSO (PISA); higher = thermal stabilisation; K562 cells, 10 uM, 30 min; active = over 0.2 and 3.5 SD of the protein, either way, in both replicates (recomputed)
[1] = compound: COC1=CC=C(C=C1)CN2C=CC3=C2C=C(C=C3)C(=O)NO
Method in brief: (§1)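 K562 cells at 2×10^6 cells/mL were given 10 μM compound for 30 min. Aliquots then went through 3 min of heating across 48°C-58°C, were pooled, and were extracted in PBS with 0.5% NP-40 at 4°C, and the supernatant after 21,000xg for 90 min was quantified by TMTpro 16plex LC-MS/MS with channel sums equalised. Thermal stability relative to control samples, from duplicates, is given as log2 fold change.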

[2] = compound: CON(C)C(=O)N1N=C(c2cc(F)ccc2F)S[C@@]1(CCCN)c1ccccc1 [filanesib]
Method in brief: as §1

[3] = compound: CO[C@H]1C[C@@H]2CC[C@@H](C)[C@@](O)(O2)C(=O)C(=O)N2CCCC[C@H]2C(=O)O[C@H]([C@H](C)C[C@@H]2CC[C@H](n3cnnn3)[C@H](OC)C2)CC(=O)[C@H](C)/C=C(\C)[C@@H](O)[C@@H](OC)C(=O)[C@H](C)C[C@H](C)/C=C/C=C/C=C/1C [zotarolimus]
Method in brief: as §1

[4] = compound: COc1cc(C(=O)O)ccc1NC(=O)[C@@H]1N[C@@H](CC(C)(C)C)[C@](C#N)(c2ccc(Cl)cc2F)[C@H]1c1cccc(Cl)c1F [idasanutlin]
Method in brief: as §1

[5] = compound: COc1cc(Nc2ncc3c(n2)-c2ccc(Cl)cc2C(c2c(F)cccc2OC)=NC3)ccc1C(=O)O [alisertib]
Method in brief: as §1

[6] = compound: COc1cc2nc(-c3cc(F)ccc3O)nc(N[C@@H]3CNC[C@H]3C(C)(C)O)c2cc1OC
Method in brief: as §1

[7] = compound: COc1cc2ncnc(Nc3ccc(F)c(Cl)c3)c2cc1OCCCN1CCOCC1 [gefitinib]
Method in brief: as §1

[8] = compound: COc1cccc2cc(-c3nc([C@H]4CC[C@H](C(=O)O)CC4)n4ncnc(N)c34)[nH]c12
Method in brief: as §1

[9] = compound: CS(=O)(=O)CCNCc1ccc(-c2ccc3ncnc(Nc4ccc(OCc5cccc(F)c5)c(Cl)c4)c3c2)o1 [lapatinib]
Method in brief: as §1

[10] = compound: CS(=O)(=O)N1CCN(Cc2cc3nc(-c4cccc5[nH]ncc45)nc(N4CCOCC4)c3s2)CC1 [pictilisib]
Method in brief: as §1

[11] = compound: CS(=O)(=O)c1ccc(-c2cnc(N)c(C(=O)Nc3ccccc3)n2)cc1
Method in brief: as §1

[12] = compound: C[C@@H](Oc1cc(-c2cnn(C3CCNCC3)c2)cnc1N)c1c(Cl)ccc(F)c1Cl [crizotinib]
Method in brief: as §1

[13] = compound: C[C@H](C1=CC=C(C=C1)C(=O)NC2=C3C=CNC3=NC=C2)N
Method in brief: as §1

[14] = compound: C[C@H](Nc1ncnc2nc[nH]c12)c1cc2cccc(Cl)c2c(=O)n1-c1ccccc1 [duvelisib]
Method in brief: as §1

[15] = compound: Cc1cc(Nc2cc(CN3CCOCC3)c3nc(C)c(Cc4ccc(Cl)cc4F)n3n2)n[nH]1 [gandotinib]
Method in brief: as §1

[16] = compound: Cc1cc(Nc2cc(N3CCN(C)CC3)nc(Sc3ccc(NC(=O)C4CC4)cc3)n2)n[nH]1 [tozasertib]
Method in brief: as §1

[17] = compound: Cc1cc(SCc2sc(-c3ccc(C(F)(F)F)cc3)nc2C)ccc1OCC(=O)O
Method in brief: as §1

[18] = compound: Cc1ccc(-n2nc(C(C)(C)C)cc2NC(=O)Nc2ccc(OCCN3CCOCC3)c3ccccc23)cc1 [doramapimod]
Method in brief: as §1

[19] = compound: Cc1ccc(C(=O)N(CCCN)[C@@H](c2nc3cc(Cl)ccc3c(=O)n2Cc2ccccc2)C(C)C)cc1 [ispinesib]
Method in brief: as §1

[20] = compound: C[C@@H]1COCCN1C2=NC(=NC(=C2)C3(CC3)S(=O)(=O)C)C4=C5C=CNC5=CC=C4
Method in brief: as §1

Measured: log2 fold change

BRD3 (UniProt Q15059)
inactive: [1] 0.027 | [2] 0.297 | [3] -0.077 | [4] -0.012 | [5] -0.035 | [6] 0.086 | [7] 0.227 | [8] -0.002 | [9] -0.057 | [10] 0.081 | [11] 0.117 | [12] 0.109 | [13] -0.02 | [14] 0.193 | [15] -0.081 | [16] -0.027 | [17] -0.037 | [18] -0.083 | [19] -0.03

AURKA (UniProt O14965)
active: [5] 1.36 | [15] 1.01
inactive: [1] 0.021 | [2] 0.009 | [3] -0.021 | [4] -0.095 | [6] 0.048 | [7] -0.03 | [8] 0.01 | [9] 0.025 | [10] 0.055 | [11] 0.198 | [20] -0.251 | [13] 0.066 | [14] -0.058 | [17] -0.013 | [18] 0.051 | [19] -0.107

ANK2 (UniProt Q01484)
active: [10] 0.532
inactive: [1] -0.054 | [2] -0.052 | [3] -0.05 | [4] 0.083 | [5] -0.076 | [6] -0.04 | [7] -0.062 | [8] 0.048 | [9] -0.013 | [11] 0.066 | [12] 0.062 | [13] -0.005 | [14] 0.21 | [15] -0.092 | [16] 0.011 | [17] 0.089 | [18] 0.055 | [19] -0.188

ATR (UniProt Q13535)
Chain of UniProt Q13535 (Q13535 whole entry, looked up): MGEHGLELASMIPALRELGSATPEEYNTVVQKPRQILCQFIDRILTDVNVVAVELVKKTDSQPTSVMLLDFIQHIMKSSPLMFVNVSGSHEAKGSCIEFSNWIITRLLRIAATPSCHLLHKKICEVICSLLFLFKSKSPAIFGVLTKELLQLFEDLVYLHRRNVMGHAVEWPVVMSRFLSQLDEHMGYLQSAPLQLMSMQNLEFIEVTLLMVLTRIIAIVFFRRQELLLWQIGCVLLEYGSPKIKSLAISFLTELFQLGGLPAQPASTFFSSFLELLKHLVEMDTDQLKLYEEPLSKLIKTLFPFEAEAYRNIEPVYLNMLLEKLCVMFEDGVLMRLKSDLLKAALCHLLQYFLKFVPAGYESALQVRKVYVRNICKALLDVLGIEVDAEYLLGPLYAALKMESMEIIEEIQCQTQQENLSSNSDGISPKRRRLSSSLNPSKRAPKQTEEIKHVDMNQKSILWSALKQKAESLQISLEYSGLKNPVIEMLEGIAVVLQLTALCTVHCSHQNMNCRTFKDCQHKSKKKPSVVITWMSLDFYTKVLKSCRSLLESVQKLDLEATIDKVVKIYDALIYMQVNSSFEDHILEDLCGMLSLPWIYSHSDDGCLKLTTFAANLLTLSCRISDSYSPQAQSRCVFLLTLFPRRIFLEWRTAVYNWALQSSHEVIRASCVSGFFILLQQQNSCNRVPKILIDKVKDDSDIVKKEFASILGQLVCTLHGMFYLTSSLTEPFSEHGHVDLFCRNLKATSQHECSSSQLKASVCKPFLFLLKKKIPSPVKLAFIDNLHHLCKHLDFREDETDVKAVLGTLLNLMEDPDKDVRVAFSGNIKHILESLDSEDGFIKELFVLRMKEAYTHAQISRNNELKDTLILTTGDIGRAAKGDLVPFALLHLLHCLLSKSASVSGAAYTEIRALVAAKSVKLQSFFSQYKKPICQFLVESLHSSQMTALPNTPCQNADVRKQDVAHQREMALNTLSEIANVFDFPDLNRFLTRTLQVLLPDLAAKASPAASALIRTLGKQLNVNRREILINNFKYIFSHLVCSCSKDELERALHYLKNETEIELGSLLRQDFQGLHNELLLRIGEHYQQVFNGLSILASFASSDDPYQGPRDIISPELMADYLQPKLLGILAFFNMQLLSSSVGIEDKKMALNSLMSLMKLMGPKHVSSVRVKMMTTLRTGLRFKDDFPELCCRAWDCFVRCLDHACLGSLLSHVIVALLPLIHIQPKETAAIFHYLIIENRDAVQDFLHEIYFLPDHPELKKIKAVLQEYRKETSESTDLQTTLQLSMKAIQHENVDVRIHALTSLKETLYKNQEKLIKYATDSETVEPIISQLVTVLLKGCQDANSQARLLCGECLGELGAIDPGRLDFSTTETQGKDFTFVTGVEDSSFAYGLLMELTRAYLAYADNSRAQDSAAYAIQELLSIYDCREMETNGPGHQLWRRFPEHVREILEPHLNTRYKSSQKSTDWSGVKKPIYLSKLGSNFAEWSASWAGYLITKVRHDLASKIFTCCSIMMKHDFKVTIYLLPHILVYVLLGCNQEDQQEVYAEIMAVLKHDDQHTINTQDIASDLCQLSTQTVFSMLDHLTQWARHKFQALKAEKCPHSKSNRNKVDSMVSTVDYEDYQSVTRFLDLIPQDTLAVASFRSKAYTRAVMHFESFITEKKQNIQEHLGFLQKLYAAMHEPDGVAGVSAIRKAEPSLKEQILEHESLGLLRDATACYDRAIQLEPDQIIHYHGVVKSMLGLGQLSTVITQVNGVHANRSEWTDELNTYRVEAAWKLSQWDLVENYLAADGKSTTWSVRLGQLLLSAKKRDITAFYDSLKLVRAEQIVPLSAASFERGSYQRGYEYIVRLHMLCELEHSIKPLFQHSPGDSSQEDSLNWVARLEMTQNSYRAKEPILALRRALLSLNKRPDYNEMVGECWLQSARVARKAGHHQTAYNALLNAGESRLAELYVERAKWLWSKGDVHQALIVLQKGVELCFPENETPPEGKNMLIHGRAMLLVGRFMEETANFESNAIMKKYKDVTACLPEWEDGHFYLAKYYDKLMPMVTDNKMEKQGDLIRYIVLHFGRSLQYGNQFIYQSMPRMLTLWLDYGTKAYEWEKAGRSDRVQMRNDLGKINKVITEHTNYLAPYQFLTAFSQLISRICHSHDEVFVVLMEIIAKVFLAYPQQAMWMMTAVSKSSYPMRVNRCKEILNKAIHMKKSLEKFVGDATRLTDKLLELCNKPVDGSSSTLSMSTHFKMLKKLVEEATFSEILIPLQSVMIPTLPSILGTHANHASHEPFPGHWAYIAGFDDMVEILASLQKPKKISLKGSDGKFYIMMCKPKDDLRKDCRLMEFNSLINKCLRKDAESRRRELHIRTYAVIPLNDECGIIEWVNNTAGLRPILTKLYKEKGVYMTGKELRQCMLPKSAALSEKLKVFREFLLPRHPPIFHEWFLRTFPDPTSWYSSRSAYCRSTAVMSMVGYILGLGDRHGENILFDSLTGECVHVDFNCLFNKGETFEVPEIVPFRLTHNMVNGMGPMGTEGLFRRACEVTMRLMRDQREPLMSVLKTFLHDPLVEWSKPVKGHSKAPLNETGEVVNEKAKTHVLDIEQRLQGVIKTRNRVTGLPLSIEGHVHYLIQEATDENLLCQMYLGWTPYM
inactive: [2] 0.019 | [3] 0.057 | [4] -0.067 | [5] -0.05 | [6] 0.031 | [7] 0.019 | [8] 0 | [9] 0.039 | [10] 0.112 | [11] 0.063 | [12] -0.021 | [13] 0.022 | [14] 0.004 | [15] -0.09 | [16] -0.038 | [17] 0.026 | [18] -0.123 | [19] 0.004
active: [1] -0.267

ADAM15 (UniProt Q13444)
inactive: [1] -0.159 | [2] 0.065 | [3] -0.206 | [4] -0.083 | [6] 0.078 | [7] -0.029 | [9] 0 | [10] -0.045 | [11] 0 | [12] 0.097 | [20] 0.015 | [13] -0.047 | [14] 0.119 | [15] -0.047 | [16] -0.067 | [17] -0.047 | [18] 0.033 | [19] -0.119

AP2M1 (UniProt C9JTK4)
inactive: [1] 0.016 | [2] 0.132 | [3] -0.203 | [4] 0.224 | [5] -0.177 | [7] 0.005 | [8] 0.123 | [11] 0.105 | [12] 0.048 | [20] 0.158 | [13] 0.08 | [14] 0.147 | [16] 0.057 | [17] -0.03 | [18] 0.032

ASB6 (UniProt Q9NWX5)
Chain of UniProt Q9NWX5 (Q9NWX5 whole entry, looked up): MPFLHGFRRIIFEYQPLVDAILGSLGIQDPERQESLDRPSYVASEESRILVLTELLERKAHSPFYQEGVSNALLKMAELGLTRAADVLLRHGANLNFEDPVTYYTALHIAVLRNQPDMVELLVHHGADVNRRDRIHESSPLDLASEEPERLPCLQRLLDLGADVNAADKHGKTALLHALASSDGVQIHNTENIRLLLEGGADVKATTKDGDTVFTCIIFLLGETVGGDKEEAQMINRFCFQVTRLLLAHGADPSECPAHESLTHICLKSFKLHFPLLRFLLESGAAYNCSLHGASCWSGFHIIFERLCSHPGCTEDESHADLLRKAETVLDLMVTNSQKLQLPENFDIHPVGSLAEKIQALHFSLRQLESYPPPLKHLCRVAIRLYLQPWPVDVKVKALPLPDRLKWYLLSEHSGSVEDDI
inactive: [1] 0.298 | [2] 0.008 | [4] -0.029 | [5] -0.214 | [6] -0.083 | [7] -0.034 | [8] 0 | [9] -0.055 | [10] 0.157 | [11] 0.019 | [12] 0.013 | [20] -0.025 | [15] 0.109 | [18] 0.037 | [19] -0.143

APOBEC3G (UniProt Q9HC16)
Chain of UniProt Q9HC16 (Q9HC16 whole entry, looked up): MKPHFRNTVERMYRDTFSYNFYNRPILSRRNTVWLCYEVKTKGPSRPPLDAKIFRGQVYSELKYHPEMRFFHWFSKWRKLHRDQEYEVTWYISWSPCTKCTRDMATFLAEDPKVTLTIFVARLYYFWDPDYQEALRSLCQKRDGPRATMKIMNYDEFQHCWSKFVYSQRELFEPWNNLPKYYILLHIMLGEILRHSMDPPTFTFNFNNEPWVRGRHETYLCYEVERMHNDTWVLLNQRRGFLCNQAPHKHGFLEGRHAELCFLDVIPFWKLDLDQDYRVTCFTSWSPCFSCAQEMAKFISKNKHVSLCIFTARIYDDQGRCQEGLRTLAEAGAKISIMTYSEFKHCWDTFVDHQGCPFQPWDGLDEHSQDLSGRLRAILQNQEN
inactive: [1] -0.012 | [2] 0.066 | [4] 0.039 | [5] -0.092 | [6] 0.047 | [7] -0.074 | [8] -0.053 | [9] 0.046 | [11] -0.065 | [12] 0.059 | [20] -0.165 | [14] -0.189 | [16] 0.013 | [17] 0.102 | [18] 0.023 | [19] -0.01

BRD8 isoform 2 (UniProt Q9H0E9)
inactive: [1] -0.201 | [2] 0.042 | [3] 0.027 | [4] -0.027 | [6] -0.113 | [9] 0.019 | [10] 0.06 | [11] -0.134 | [12] 0.044 | [20] -0.11 | [13] 0.042 | [14] 0.037 | [15] 0.113 | [16] 0.004 | [17] -0.012 | [18] 0.04 | [19] 0.061

BRAF (UniProt P15056)
inactive: [1] -0.031 | [2] -0.05 | [3] -0.004 | [4] -0.047 | [5] 0.007 | [6] -0.076 | [7] 0.012 | [8] 0.015 | [10] -0.061 | [11] 0.006 | [12] 0.023 | [20] 0.034 | [13] -0.072 | [14] -0.014 | [15] -0.013 | [16] -0.004 | [17] -0.014 | [19] -0.024

AMD1 (UniProt P17707)
Chain of UniProt P17707 (P17707 whole entry, looked up): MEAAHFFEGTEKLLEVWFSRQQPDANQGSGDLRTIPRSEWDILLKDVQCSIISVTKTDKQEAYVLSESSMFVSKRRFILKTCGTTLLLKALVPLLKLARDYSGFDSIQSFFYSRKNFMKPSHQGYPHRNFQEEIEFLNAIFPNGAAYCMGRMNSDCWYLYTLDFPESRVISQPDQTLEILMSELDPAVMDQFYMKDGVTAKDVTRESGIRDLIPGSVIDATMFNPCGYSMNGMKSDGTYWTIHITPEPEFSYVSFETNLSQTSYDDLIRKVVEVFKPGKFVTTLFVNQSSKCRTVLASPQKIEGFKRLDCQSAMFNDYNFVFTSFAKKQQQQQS
inactive: [1] -0.009 | [2] -0.128 | [4] -0.193 | [5] -0.023 | [6] 0.024 | [7] 0.041 | [8] 0.058 | [9] -0.034 | [10] 0.043 | [11] -0.058 | [12] 0.059 | [20] 0.035 | [15] 0.043 | [16] 0.105 | [18] -0.07 | [19] 0.008

BAD (UniProt Q92934)
inactive: [1] -0.103 | [2] 0.124 | [3] -0.073 | [4] -0.049 | [5] 0.103 | [6] -0.016 | [7] 0.115 | [8] 0.068 | [9] -0.037 | [10] 0.022 | [11] 0.171 | [12] 0.076 | [20] 0.076 | [13] -0.036 | [14] 0.081 | [15] 0.018 | [17] -0.033 | [18] 0.003 | [19] 0.025

APH1A (UniProt Q96BI3)
inactive: [1] 0.101 | [2] -0.039 | [3] -0.062 | [4] 0.005 | [5] -0.228 | [6] -0.236 | [7] 0.043 | [8] 0.059 | [9] 0.091 | [10] 0.013 | [11] 0.048 | [12] -0.151 | [13] 0.021 | [14] 0.035 | [15] -0.075 | [16] 0.015 | [17] -0.036 | [18] 0.073

ABCA4 (UniProt P78363)
inactive: [1] 0.394 | [2] 0.076 | [3] 0.031 | [4] -0.02 | [5] -0.071 | [7] 0.014 | [8] -0.007 | [10] 0.135 | [11] 0.286 | [12] 0.035 | [20] 0.036 | [13] 0.019 | [15] 0.452 | [16] -0.055 | [18] 0.004 | [19] -0.119

APOH (UniProt P02749)
inactive: [1] 0.03 | [2] -0.156 | [3] -0.696 | [5] 0.151 | [6] -0.059 | [7] -0.307 | [8] 0.529 | [9] -0.197 | [10] -0.537 | [11] -0.22 | [12] -0.179 | [13] -0.071 | [14] -0.017 | [15] -0.747 | [16] -0.125 | [17] 0.458 | [18] -0.108 | [19] -0.595
active: [4] 1.05

ADD3 isoform 2 (UniProt Q9UEY8)
inactive: [1] -0.022 | [2] -0.025 | [3] 0.186 | [4] -0.276 | [5] -0.042 | [6] 0.094 | [8] -0.003 | [9] -0.028 | [10] 0.125 | [11] -0.032 | [12] 0.028 | [20] 0.101 | [13] -0.248 | [14] 0.049 | [15] -0.211 | [16] 0.047 | [17] 0.089 | [18] -0.074 | [19] 0.036

AASDH (UniProt Q4L235)
inactive: [1] -0.13 | [2] -0.01 | [3] -0.221 | [5] -0.141 | [6] 0.041 | [7] -0.143 | [8] 0.207 | [9] 0.063 | [10] 0.093 | [11] -0.04 | [12] 0.07 | [20] 0.142 | [13] -0.058 | [14] 0.01 | [15] -0.066 | [16] -0.017 | [17] -0.034 | [18] -0.161 | [19] -0.236

BRIP1 (UniProt Q9BX63)
Chain of UniProt Q9BX63 (Q9BX63 whole entry, looked up): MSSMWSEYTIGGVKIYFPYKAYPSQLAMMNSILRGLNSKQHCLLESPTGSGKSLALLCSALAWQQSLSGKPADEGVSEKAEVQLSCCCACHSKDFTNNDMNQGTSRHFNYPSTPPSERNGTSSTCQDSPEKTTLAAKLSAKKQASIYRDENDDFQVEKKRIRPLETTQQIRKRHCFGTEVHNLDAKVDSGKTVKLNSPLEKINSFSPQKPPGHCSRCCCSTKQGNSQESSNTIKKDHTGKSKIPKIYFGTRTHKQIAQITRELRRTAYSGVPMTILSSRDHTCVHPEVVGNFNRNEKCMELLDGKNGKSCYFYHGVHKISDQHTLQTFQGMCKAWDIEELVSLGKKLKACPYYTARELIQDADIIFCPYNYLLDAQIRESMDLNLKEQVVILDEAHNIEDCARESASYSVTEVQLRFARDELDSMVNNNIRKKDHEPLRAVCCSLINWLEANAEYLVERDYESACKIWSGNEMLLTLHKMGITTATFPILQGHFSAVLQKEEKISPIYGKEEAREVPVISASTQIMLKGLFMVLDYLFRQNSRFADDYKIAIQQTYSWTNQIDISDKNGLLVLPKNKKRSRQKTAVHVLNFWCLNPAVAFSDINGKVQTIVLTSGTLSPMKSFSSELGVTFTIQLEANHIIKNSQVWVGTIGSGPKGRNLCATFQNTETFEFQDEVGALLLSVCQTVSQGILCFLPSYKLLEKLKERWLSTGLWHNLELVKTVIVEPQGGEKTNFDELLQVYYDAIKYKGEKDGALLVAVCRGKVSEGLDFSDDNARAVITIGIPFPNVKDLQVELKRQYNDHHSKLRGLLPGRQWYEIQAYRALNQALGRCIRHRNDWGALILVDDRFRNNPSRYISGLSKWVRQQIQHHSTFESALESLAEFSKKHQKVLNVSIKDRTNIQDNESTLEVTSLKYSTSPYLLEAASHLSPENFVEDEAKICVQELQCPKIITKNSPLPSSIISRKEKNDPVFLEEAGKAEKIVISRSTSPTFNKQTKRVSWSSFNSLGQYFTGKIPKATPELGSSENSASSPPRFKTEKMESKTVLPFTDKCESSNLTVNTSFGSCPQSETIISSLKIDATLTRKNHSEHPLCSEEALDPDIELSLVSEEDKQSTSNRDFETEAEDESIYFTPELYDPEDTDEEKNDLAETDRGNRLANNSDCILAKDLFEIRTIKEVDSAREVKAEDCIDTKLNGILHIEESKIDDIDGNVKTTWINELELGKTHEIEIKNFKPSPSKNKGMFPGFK
inactive: [1] 0.072 | [2] 0.098 | [3] 0.061 | [4] -0.14 | [6] 0.126 | [7] 0.047 | [9] 0.003 | [10] 0.067 | [11] 0.13 | [12] 0.019 | [20] 0.151 | [13] -0.005 | [14] 0.042 | [15] -0.035 | [16] 0.183 | [17] 0.009 | [18] -0.088 | [19] 0.018
